Many of the other results were omitted from the sample, so hits are more common in it than they were.
AMA1-RON2 inh: qHTS for Inhibitors of AMA1-RON; Towards Development of Antimalarial Drug Lead: Primary Screen; Plasmodium falciparum AMA1 (3D7) - RON2 peptide interaction; AID 720542, 2013; AlphaScreen AMA1-biotinylated RON2 peptide binding; Potency, µM (highest dose often 58.2 µM), hits mostly inhibitors; actives 0.2% (n = 360,000); also: nearly all actives have a fitted effect of over 45% in size
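AMA1 (3D7) with his tag at 25 nM final met compounds first, then biotinylated RON2 peptide at 25 nM; detection used donor plus acceptor beads, 10 µg/mL apiece, read by AlphaScreen after 30 min at room temperature.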
AmpC inh detg: qHTS Inhibitors of AmpC Beta-Lactamase (assay with detergent) | P00811 | AmpC hydrolysis of nitrocefin, absorbance 480 nm, 0.01% Triton | Potency, µM (titrated, usually from 114 µM), most hits filed as inhibitors | actives 0.041% (n = 370,000); also: nearly all actives have a fitted effect of over 25% in size
Target sequence (P00811 whole entry, looked up): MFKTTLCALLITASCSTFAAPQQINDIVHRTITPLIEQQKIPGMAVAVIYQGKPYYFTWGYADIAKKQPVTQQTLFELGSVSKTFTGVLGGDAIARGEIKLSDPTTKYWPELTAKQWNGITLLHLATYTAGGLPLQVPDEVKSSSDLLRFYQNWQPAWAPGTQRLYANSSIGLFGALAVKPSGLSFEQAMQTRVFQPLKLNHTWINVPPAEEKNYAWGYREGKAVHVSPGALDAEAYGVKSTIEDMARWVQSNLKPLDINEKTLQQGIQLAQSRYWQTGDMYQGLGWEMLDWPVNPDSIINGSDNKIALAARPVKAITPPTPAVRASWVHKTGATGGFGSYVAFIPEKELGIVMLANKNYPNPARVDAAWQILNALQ
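20 mM phosphate pH 7.0 + 0.01% (detergent screen) or 0.0001% Triton X-100; 5.3 nM AmpC reagent; cpd preinc 15 min RT; nitrocefin (800 uM stock) to start; A480 q20 s × 4 min; Activity was normalised to no-enzyme and no-compound control wells.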
SARS PLpro yeast: qHTS of Yeast-based Assay for SARS-CoV PLP; S. cerevisiae expressing SARS-CoV PLpro, growth rescue; actives 0.19% (n = 330,000); Potency, µM (titrated, usually from 32.9 µM), usual class: activators; AID 485353, 2010; calls by dose curve; also: nearly all actives have a fitted effect of over 55% in size
Shiga toxin inh: A qHTS for Small Molecule Inhibitors of Shiga Toxin; actives 9.2% (n = 290,000); Vero cells, Shiga toxin protein synthesis inhibition reporter; inhibition, % at 38.7 µM; AID 2315, 2010; in the data active = inhibition mostly above about 28%, no sharp cut-off; inactive = mostly below about 43%
AmpC no deterg: qHTS Inhibitors of AmpC Beta-Lactamase (assay without detergent); Potency, µM (doses to about 57.1 µM), usual class: inhibitors; AmpC nitrocefin hydrolysis, absorbance 480 nm, 0.0001% Triton; P00811; actives 0.52% (n = 330,000); also: nearly all actives have a fitted effect of over 20% in size
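AmpC (5.3 nM in the dispensed reagent) in 20 mM phosphate pH 7.0 with 0.01% (detergent screen) or 0.0001% Triton X-100 was preincubated with compounds for 15 min at room temperature. Nitrocefin was then added from an 800 uM solution, and hydrolysis was followed at 480 nm.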
CHX counter: Cycloheximide Counterscreen for Small Molecule Inhibitors of Shiga Toxin | actives 12% (n = 300,000) | cell reporter, cycloheximide protein synthesis inhibition counterscreen | max response, %; in the data active = max response mostly above about 13%, no sharp cut-off; inactive = mostly below about 14%; also: read at 38.3 µM for the half of the compounds with a filed dose
A number is an active result; - = inactive; ? = inconclusive; . = no result shown; + = active, no number; [ ] = dose if it differs, or a comment. Unless noted, calls follow the shape of the dose curve; as a rule, active = well fitted curve in the direction sought with a large enough effect; inconclusive = small, poorly fitted or top-dose-only effect, or another doubt; inactive = no such curve, though single readings can be large; an effect the other way counts as inactive or inconclusive.

SMILES | AMA1-RON2 inh | AmpC inh detg | SARS PLpro yeast | Shiga toxin inh | AmpC no deterg | CHX counter
CCSc1nnc(NC(=O)c2nc(S(=O)(=O)Cc3ccc(F)cc3)ncc2Cl)s1 | - | - | - | 75 | - | 50
CCOC(=O)Cn1cnc2c(nnn2Cc2ccc(Cl)cc2)c1=O | - | ? | - | - | - | -
Cc1cccc(C)c1NC(=O)CSc1nnc(Cc2ccccc2)o1 | - | - | - | - | - | -
COc1ccc(/C(=N\Nc2ccccc2C(=O)O)c2ccccc2)cc1 | ? | - | - | 169.0 | - | 28.9
CCOC(=O)N1CCN(C(=O)c2ccccc2NC(C)=O)CC1 | - | - | - | - | - | 24
Cc1ccc(C)c(NC(=O)c2cc(=O)c3ccccc3o2)c1 | - | - | - | - | - | 33
COC(=O)c1ccc(CNC(=O)COC(=O)c2ccc(N(C)C)cc2)cc1 | - | - | - | - | - | -
COc1ccc(C(=O)O/N=C(/C)c2cccs2)cc1 | - | - | - | 61 | - | 34
CCOC(=O)c1cnc(Nc2nc3ccccc3o2)nc1CSc1ncccn1 | - | . | . | . | . | .
O=C(c1ccccc1)c1ccc(OCCCN2CCCC2)cc1 | - | - | - | 44 | - | 28
CC(Oc1ccc(Cl)cc1Cl)c1ccnc(N)n1 (stereo not given) | - | - | - | - | - | -
CCOC(=O)C1=NN(c2ccc(Cl)cc2)C(=O)C1 | - | - | - | 121 | - | 57
COc1ccc(-c2nnc(SCC(=O)N3CCCC3)o2)c(OC)c1 | - | - | - | 46.4 | - | -
NC(=O)c1ccsc1NC(=O)CN1C(=O)NC2(CCCCC2)C1=O | - | - | - | . | - | .
Cc1onc(-c2ccccc2Cl)c1C(=O)Nc1nnc(-c2ccc(Br)cc2)s1 | - | - | - | - | - | 22
CCCCNC(=O)COC(=O)c1ccc(Cl)c(S(=O)(=O)N2CCCC2)c1 | - | - | - | - | - | -
Cn1c2ccc(F)cc2c2nnc(SCCN3CCOCC3)nc21 | - | - | - | - | - | -
CCOCC(=O)Nc1nnc(COc2ccc(Cl)cc2)s1 | - | - | - | - | - | -
CCN(CC)S(=O)(=O)c1cc(NC(=O)C2CCN(c3ncnc4sc(C)c(C)c34)CC2)ccc1Cl | - | - | - | . | - | .
O=C(N=C1N=C2C=CC=CN2Cc2ccccc21)c1ccc(S(=O)(=O)N2CCOCC2)cc1 | - | - | - | 154 | - | 33
COCCn1c(C)cc(C(=O)COC(=O)CCS(=O)(=O)c2ccc(C)cc2)c1C | - | - | . | . | - | .
O=C1CC(O)(C(F)(F)F)Oc2c1ccc1ccccc21 (stereo not given) | - | ? | - | - | - | 19
CN(C)C(=O)c1c2c(nc3ccccc13)-c1ccccc1CC2 | - | - | - | - | - | -
CCc1ccc(N2CCn3c2nc2c3c(=O)n(Cc3ccc(F)cc3)c(=O)n2C)cc1 | . | - | . | . | . | .
N#C/C(=N\Nc1ccc([N+](=O)[O-])cc1)C(=N)N1CCOCC1 | - | - | - | 69 | - | 46
SMILES | AMA1-RON2 inh | AmpC inh detg | SARS PLpro yeast | Shiga toxin inh | AmpC no deterg | CHX counter
Cc1ccc(CC(=O)O/N=C(\N)c2ccccn2)cc1 | - | - | - | 83.7 | - | 81.9
COc1ccc(C(=O)N[C@H](C(=O)Nc2nc3c(s2)CCCC3)C(C)C)cc1 | -[2.32 µM] | - | - | 79 | - | 59
CCn1c2ccccc2c2nc3cc(C(=O)O)ccc3nc21 | - | - | - | 126 | - | 35
C(=C\c1ccccn1)/c1ccccn1 | - | - | - | 105.4 | - | 63.5
c1ccc(CCCN2CCN(c3ccccn3)CC2)cc1 | - | - | - | - | - | -
C=CCc1ccc(OCCn2nnc3ccccc32)c(OC)c1 | - | - | - | 53 | - | 50
Cn1cc(C=O)c2ccccc21 | - | - | - | - | - | -
COc1ccc(C2=NN3C(=O)c4c(ccc(OC)c4OC)C3C2)cc1 (stereo not given) | - | - | - | - | ? | -
CCn1c(SCC(=O)N=Nc2c(O)[nH]c3ccccc23)nnc1-c1ccc(C(C)(C)C)cc1 | . | - | - | - | - | -
CCNc1nc(-c2ccc(Cl)cc2)cs1 | - | - | - | 81 | - | 52
O=C1CCCCCCCCCC/C(=N\O)CCCO1 | - | . | . | . | . | .
COCc1nnc(NC(=O)C(C)C)s1 | - | - | - | - | - | -
CCOC(=O)c1cnc(-c2ccccc2)nc1N | - | ? | - | 125.7 | - | 57.3
Cc1oc2cc3oc(=O)c(CCC(=O)NCCCn4ccnc4)c(C)c3cc2c1C | - | - | - | - | - | 7.8
COC(=O)CSc1nnc(-c2cnccn2)n1C | - | - | - | - | - | -
CCC(CO)[n+]1c(C)cc(/C=C2\Sc3ccccc3N2Cc2ccccc2)cc1C (stereo not given) | - | - | - | - | - | -
NC(=O)C1(N2CCCCC2)CCN(c2nc(-c3ccc(Br)cc3)cs2)CC1 | - | ? | - | - | - | -
CC[C@]12c3[nH]c4cc(-c5ccco5)ccc4c3CCN1C(=O)[C@@H](CC(=O)NCC13CC4CC(CC(C4)C1)C3)C[C@@H]2C(=O)N1CCN(C(=O)c2ccco2)CC1 | - | . | - | . | - | .
O=C(Nc1ccc(Nc2ccccc2)cc1)C(Cl)(Cl)Cl | - | - | - | 49.0 | - | 26.7
O=C1N=c2ccccc2=C1c1sc(Nc2ccc(O)cc2)nc1O | - | ? | - | 64.5 | - | -
CN1C(=O)CC(Nc2cccc3cccc(N)c23)C1=O (stereo not given) | - | - | - | - | - | -
O=C(Cc1ccccc1)N1CCc2[nH]nc(-c3ccccc3)c2C1 | - | - | - | - | - | -
Cc1ccc(OCC(=O)O/N=C(\N)c2ccccn2)cc1 | - | - | - | 80.3 | -[2.29 µM] | 50.4
CC(=O)N1CCN(c2nc3ccc(Br)cc3s2)CC1 | - | - | - | 53 | - | 27
Cc1ccc(NC(=O)CSc2ncnc3c2sc2ccccc23)cc1C | . | - | . | . | . | .
COc1ccccc1CC(=O)Nc1ccc2[nH]ncc2c1 | - | - | - | - | - | -
Cc1ccc(C(=O)N2CCN(c3ccc(NC(=O)c4cc(C)cc(C)c4)cc3)CC2)cc1 | - | - | - | - | - | -
CC(Nc1nc(-c2ccc(F)cc2)cs1)c1nc2cc(Cl)c(Cl)cc2n1CCOCCO (stereo not given) | - | . | . | . | . | .
COc1cccc(NC(=O)C2CCN(Cc3cnn(-c4ccccc4)c3-n3cccc3)CC2)c1 | - | ? | - | - | - | 51
